The record followed here is PubChem BioAssay AID651814 (National Center for Advancing Translational Sciences (NCATS), 2012).

About 590 (28%) of roughly 2,100 compounds were called active. Another 42% or so got no clear call; they are omitted. This is one part of the list. Values without a mark were called inactive. Calls come from the whole dose curve; as a rule, active = well fitted inhibition curve with a large enough effect; inconclusive = small, poorly fitted or top-dose-only effect; inactive = flat fitted curve, though single readings scatter.
Potency is the fitted concentration of half-maximal effect.

DNA dC->dU-editing enzyme APOBEC-3F (Homo sapiens), sequence (Q8IUX4 whole entry, looked up): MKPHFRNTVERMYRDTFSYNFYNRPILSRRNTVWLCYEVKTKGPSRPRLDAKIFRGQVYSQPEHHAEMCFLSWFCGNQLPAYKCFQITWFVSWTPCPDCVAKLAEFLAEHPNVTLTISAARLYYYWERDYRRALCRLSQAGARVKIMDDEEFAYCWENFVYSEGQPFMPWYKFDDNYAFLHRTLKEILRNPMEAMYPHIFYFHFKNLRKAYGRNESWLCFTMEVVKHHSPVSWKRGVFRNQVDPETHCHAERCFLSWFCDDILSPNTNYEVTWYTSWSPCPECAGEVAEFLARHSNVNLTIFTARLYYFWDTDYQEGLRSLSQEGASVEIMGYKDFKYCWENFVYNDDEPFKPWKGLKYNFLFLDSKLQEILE

This test has as its target DNA dC->dU-editing enzyme APOBEC-3F (Homo sapiens) (UniProt Q8IUX4). Description: qHTS for inhibitors of Vif-A3F interactions: Cherry picks.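 For max response: % of control where 0% means no effect; active compounds raise eYFP fluorescence by blocking Vif-driven A3F loss.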 Note: nearly all actives have a fitted effect of over 70% in size. As to conditions: HeLa A3F-eYFP + Vif (tagged APOBEC3F with the HIV-1 protein that degrades it), eYFP fluorescence, 24 h. The procedure, abridged: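 Read-out: yellow fluorescence (ex 488 nm, em 500-530 nm) by laser-scanning cytometer after 24 h compound exposure, several concentrations, at 37 deg C. Cells: HeLa line stably co-expressing Vif and C-terminally eYFP-tagged A3F; MG132 served as positive control.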
For orientation: qHTS replaces the single test concentration by a dilution series.
With `C=CCOC(=O)C1=C(C)Nc2nnnn2C1c1cccs1` (centres undefined), the max response was -1.29%.

In the case of `CN(C)c1ccc2ccc3cccc4ccc1c2c34`, the Potency was 9.2 µM (active). In the case of `CN(C)c1ccc(/C=C2\Cc3ccccc3C2=O)cc1`, the Potency is 5.17 µM (active). `NNC(=O)c1cc2sccc2s1`: the max response was -9.98%.

On to `N#C/C(=C\c1ccc(-c2ccc(C(=O)O)cc2)o1)c1nc2ccccc2[nH]1`, for which the max response was 0.542%.

Consider `Cc1c(NC(=O)c2csc3c2CCCC3)c(=O)n(-c2ccccc2)n1C`, for which the max response is 0.352%. Take `CCOC(=O)c1ccc(NC(=O)CSc2nc(-c3ccc(F)cc3)cc(C(F)(F)F)c2C#N)cc1`: the Potency was 18.4 µM (active). With `Cc1cccc2cc3c(N)c(C(=O)N4CCOCC4)sc3nc12`, the Potency is 7.31 µM (active). For the compound `Cc1cc2nc3c(=O)n(C4CCCCC4)c(=O)[nH]c3nc2cc1N`, the Potency is 16.4 µM (active). In the case of `C/C(=N\NC(=O)c1cc(C)nc2ccccc12)c1ccncc1`, the max response is -5.92%. Turning to `Cc1cc2nc3s/c(=C/c4ccc(-c5ccccc5C(=O)O)o4)c(=O)n3c2cc1C`, the Potency was 20.6 µM (active). Still for that read-out and setting: as for `CN(C)c1ccccc1-c1cc(NC=O)c2ncc(-c3cccc(C(F)(F)F)c3)n2c1`, the figure is 15.8 µM (active).

As for `Nc1c(C(=O)Nc2nc3ccccc3s2)sc2nc(-c3cccs3)ccc12`, the Potency is 20.6 µM (active). Same read-out and setting: in the case of `Cc1cc(C)c(/C=C2\C(=O)Nc3ccccc32)[nH]1` it was 16.4 µM (active); in that of `COc1ccc2[nH]c3c(c2c1)CCNC3c1ccc([N+](=O)[O-])o1` (centres undefined), 23.1 µM (active).

Regarding `Cc1cccc(-c2noc(-c3ccc(NCc4ccco4)c([N+](=O)[O-])c3)n2)c1`, the Potency is 14.6 µM (active). In the case of `CN(C)c1ccc(/C=C/c2ccnc3ccc(N)cc23)cc1`, the Potency is 20.6 µM (active). Take `CCc1sc(-c2cc3ccc(O)cc3oc2=O)nc1-c1ccc(C)cc1`: the Potency is 4.11 µM (active). For the compound `COC(=O)c1ccc(NC(=O)CC2Nc3cc(C)c(C)cc3NC2=O)cc1` (centres undefined), the Potency was 6.51 µM (active). For `S=c1[nH]nc(-c2cccnc2)n1/N=C/C(Cl)=C\c1ccccc1`, the max response is -29.6%. As for `CCn1c2ccccc2c2cc(NC(=O)CNCc3ccccc3OC)ccc21`, the max response is -24.7%. On the same count and under the same terms, in the case of `COC(=O)c1[nH]c2c(c1C(=O)OC)CCc1ccccc1-2` it was -7.85%. `CC(=O)c1c(C)[nH]c(C(=O)Nc2ccc(Cl)cc2F)c1C`: the max response was -17.7%. Still for that read-out and setting: as for `N#CC1=C(S)N(c2ccc(F)cc2)C2(CCCCC2)NC1=O`, the figure is 2.73%. Turning to `O=C(/C=C/c1ccco1)NC(=S)Nc1ccc(N2CCCC2)cc1`, the max response is -28%. Consider `COc1ccc(Nc2nc(C)nc3sc4c(c23)CCC4)cc1O`, for which the max response is -29.4%.

Consider `CC(O)CN(CC(C)O)c1ccc2c(c1)Cc1cc([N+](=O)[O-])ccc1-2` (centres undefined), for which the Potency is 3.66 µM (active). On to `Cc1sc(NC(=O)c2sc3nc4c(C)cccc4cc3c2N)c(C#N)c1C`, for which the Potency was 17.7 µM (active).

In the case of `CCc1c(C)nc(SCC(=O)c2cccs2)c(C#N)c1C`, the max response was 0.208%. As to `O=c1oc2cc(O)ccc2cc1-c1nc(-c2ccc(Cl)c(Cl)c2)cs1`, the Potency is 0.651 µM (active). The same measure, in the same setting: in the case of `CN(C)CCNc1ccc2ncn3c4ccc(O)cc4c(=O)c1c23` it was 20.6 µM (active); in that of `CCCCOc1ccc(-c2cc(C(F)(F)F)c(C#N)c(SCC(=O)O)n2)cc1`, 18.4 µM (active); in that of `CC(C)(C)C(=O)c1sc2nc(-c3cccs3)cc(C(F)(F)F)c2c1N`, 1.03 µM (active). `COc1ccc(S(=O)(=O)Nc2cc(Sc3ncn[nH]3)c(O)c3ccccc23)cc1`: the max response was -14.9%. On to `CCn1c(CNC(=O)C23CC4CC(CC(C4)C2)C3)nnc1SCC(=O)Nc1ccc(OC)cc1`, for which the max response was 6.03%. `CC(C)c1cccc(-c2ccc3c(c2)S(=O)(=O)c2cccc(C(=O)NCc4ccccc4)c2C3=O)c1`: the max response is -28.2%. Consider `CC(C)OC(=O)c1cc(C(=O)c2cc(F)ccc2O)coc1=N`, for which the Potency was 23.1 µM (active). For the compound `Cc1c(=O)n(OCc2ccc(Cl)cc2)c2ccccc2[n+]1[O-]`, the max response was -8.69%.

On to `O=C(CN1C(=O)CSc2ncccc21)Nc1cccc(Cl)c1`, for which the max response is -15.2%. Same read-out and setting: in the case of `O=C1c2ccccc2-c2nc3ccccc3cc21` it was -23.6%. Consider `O=C(O)c1ccc(-c2ccc(/C=N/Nc3ccc([N+](=O)[O-])cc3)o2)cc1`, for which the Potency was 15.8 µM (active). `CCn1c(SCC(=O)Nc2cccc(O)c2)nc2c1c(=O)n(C)c(=O)n2C`: the max response is 0.997%. Still for that read-out and setting: as for `CN(NC(=O)c1ccccc1)c1nc2ccccc2nc1C(F)(F)F`, the figure is -29.3%; as for `CCS(=O)(=O)N1CCc2cc(C(=O)N3CCN(c4cccc(C(F)(F)F)c4)CC3)ccc21`, -12.8%; as for `COc1ccc(NC(=O)c2ccc(NC(=O)C(C)C)cc2)c([N+](=O)[O-])c1`, -19.6%. `CCCCCCn1c(=O)[nH]c2nc3cc(N)ccc3nc2c1=O`: the max response was -0.0141%. Still for that read-out and setting: as for `c1ccc2[nH]c(NN=C3CCCCCC3)nc2c1`, the figure is 2.02%; as for `O=C1/C(=C/c2ccc(O)cc2)SC(=S)N1Cc1cccnc1`, -10.2%; as for `N#C/C(=C/c1ccc(N2CCCCCC2)o1)c1cccc(F)c1`, -26.2%. For the compound `O=C(Nc1cc(Cl)cc2c1-c1ccc(Cl)cc1C2O)C(Cl)Cl` (centres undefined), the max response was -15.3%. As to `Cc1ccc(NC(=O)c2ccc([N+](=O)[O-])s2)cc1S(=O)(=O)N1CCOCC1`, the max response was -11.7%. On to `CC(C)(C)c1ccc(C(=O)C[n+]2cccc3cc(Cl)ccc32)cc1`, for which the Potency was 20.6 µM (active).

Regarding `O=C1/C(=C\c2ccc(O)cc2)SC(=S)N1Cc1ccccc1`, the max response is -2.14%. Same read-out and setting: in the case of `Cc1ccc(NC(=S)NC(=O)c2ccc(F)cc2)cc1S(=O)(=O)Nc1cccc(Cl)c1` it was -16.8%. Turning to `N#CCSc1ccccc1NC(=O)COc1ccc(-c2nnco2)cc1`, the Potency was 17.7 µM (active). On the same count and under the same terms, in the case of `CC(=O)Nc1sc(/C(C#N)=C\c2cccc(Cl)c2)nc1-c1ccc(C)cc1` it was 6.51 µM (active).

As for `COc1cc(/C=C/C(C)=NNc2ccccc2)ccc1O`, the max response is -28.1%. In the case of `CCn1cc(/C=C/c2cc[n+](C)cc2)c2ccccc21`, the Potency is 0.79 µM (active). `Nc1c(C(=O)C2CC2)sc2nc(-c3cccs3)cc(C(F)(F)F)c12`: the Potency was 1.64 µM (active).
